In article PMC11006913:
Changes are numbered by the printed parent chain.

What was measured:
Assay in all cases: PBM; 200 nM protein, PBS
Conditions in all cases: dsDNA, one strand shown
CRX [1] = target: CRX (Homo sapiens, UniProt O43186 26-111)
SIX6 [2] = target: T1, SIX6 (Homo sapiens, UniProt O95475 114-200, L167I)
T1 sequence: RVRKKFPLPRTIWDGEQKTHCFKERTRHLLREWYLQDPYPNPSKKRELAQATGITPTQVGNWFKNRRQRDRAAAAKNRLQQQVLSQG

SIX6 [3] = target: T2, SIX6 (Homo sapiens, UniProt O95475 114-200, L143V)
T2 sequence: T1 sequence with L30V, I54L

SIX6 [4] = target: T3, SIX6 (Homo sapiens, UniProt O95475 114-200, H141N)
T3 sequence: T1 sequence with H28N, I54L

SIX6 [5] = target: T4, SIX6 (Homo sapiens, UniProt O95475 114-200, T165P)
T4 sequence: T1 sequence with T52P, I54L

SIX6 [6] = target: T5, SIX6 (Homo sapiens, UniProt O95475 114-200, L167M)
T5 sequence: T1 sequence with I54M

SIX6 [7] = target: T6, SIX6 (Homo sapiens, UniProt O95475 114-200, L143M)
T6 sequence: T1 sequence with L30M, I54L

SIX6 [8] = target: T7, SIX6 (Homo sapiens, UniProt O95475 114-200, L143I)
T7 sequence: T1 sequence with L30I, I54L

SIX6 [9] = target: T8, SIX6 (Homo sapiens, UniProt O95475 114-200, T165G)
T8 sequence: T1 sequence with T52G, I54L

SIX6 [10] = target: T9, SIX6 (Homo sapiens, UniProt O95475 114-200, T139Q)
T9 sequence: T1 sequence with T26Q, I54L

CRX [11] = target: CRX (Homo sapiens, UniProt O43186 26-111, E42D)
SIX6 [12] = target: T10, SIX6 (Homo sapiens, UniProt O95475 114-200, T165A)
T10 sequence: T1 sequence with T52A, I54L

SIX6 [13] = target: T11, SIX6 (Homo sapiens, UniProt O95475 114-200, L167V)
T11 sequence: T1 sequence with I54V

SIX6 [14] = target: T12, SIX6 (Homo sapiens, UniProt O95475 114-200)
T12 sequence: T1 sequence with I54L

SIX6 [15] = target: T13, SIX6 (Homo sapiens, UniProt O95475 114-200, T165I)
T13 sequence: T1 sequence with T52I, I54L

CRX [16] = target: CRX (Homo sapiens, UniProt O43186 26-111, R41L)
HOXB9 [17] = target: HOXB9 (Homo sapiens, UniProt P17482 171-250, T197M)
HOXC9 [18] = target: HOXC9 (Homo sapiens, UniProt P31274 178-260, K195R)
HOXA7 [19] = target: HOXA7 (Homo sapiens, UniProt P31268 116-202)
PAX4 [20] = target: T14, PAX4 (Homo sapiens, UniProt O43316 9-242, R200K)
T14 sequence: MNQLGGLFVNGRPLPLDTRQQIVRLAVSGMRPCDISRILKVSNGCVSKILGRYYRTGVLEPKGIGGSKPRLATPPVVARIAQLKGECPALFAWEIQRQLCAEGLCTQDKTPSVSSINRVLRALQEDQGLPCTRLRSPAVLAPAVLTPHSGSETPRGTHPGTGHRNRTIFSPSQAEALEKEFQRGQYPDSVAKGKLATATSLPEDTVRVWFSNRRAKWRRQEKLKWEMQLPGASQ

PAX4 [21] = target: T15, PAX4 (Homo sapiens, UniProt O43316 9-242)
T15 sequence: T14 sequence with K192R

HOXB6 [22] = target: HOXB6 (Homo sapiens, UniProt P17509 132-218, K202E)
HOXB9 [23] = target: HOXB9 (Homo sapiens, UniProt P17482 171-250)
HOXC9 [24] = target: HOXC9 (Homo sapiens, UniProt P31274 178-260)
ALX3 [25] = target: ALX3 (Homo sapiens, UniProt O95076 139-225, N203Q)
HOXD13 = HOXD13 (Homo sapiens, UniProt P35453 263-343, T313R)
PAX4 [26] = target: T16, PAX4 (Homo sapiens, UniProt O43316 9-242, R200Q)
T16 sequence: T14 sequence with K192Q

HOXC9 [27] = target: HOXC9 (Homo sapiens, UniProt P31274 178-260, R193K)
PAX4 [28] = target: T17, PAX4 (Homo sapiens, UniProt O43316 9-242, F177V)
T17 sequence: T14 sequence with F169V, K192R

HOXC10 = HOXC10 (Homo sapiens, UniProt Q9NYD6 254-340, K271E)
PAX4 [29] = target: T18, PAX4 (Homo sapiens, UniProt O43316 9-242, F177Y)
T18 sequence: T14 sequence with F169Y, K192R

HESX1 [30] = target: HESX1 (Homo sapiens, UniProt Q9UBX0 95-180, R109Q)
HOXB9 [31] = target: HOXB9 (Homo sapiens, UniProt P17482 171-250, R186Q)
HOXC9 [32] = target: HOXC9 (Homo sapiens, UniProt P31274 178-260, R222W)
HESX1 [33] = target: HESX1 (Homo sapiens, UniProt Q9UBX0 95-180, F115L)
PAX4 [34] = target: T19, PAX4 (Homo sapiens, UniProt O43316 9-242, R227W)
T19 sequence: T14 sequence with K192R, R219W

HOXA7 [35] = target: HOXA7 (Homo sapiens, UniProt P31268 116-202, W177C)
ALX3 [36] = target: ALX3 (Homo sapiens, UniProt O95076 139-225, N203S)
HOXB6 [37] = target: HOXB6 (Homo sapiens, UniProt P17509 132-218)
VENTX [38] = target: T20, VENTX (Homo sapiens, UniProt O95231 78-163, R121Q)
T20 sequence: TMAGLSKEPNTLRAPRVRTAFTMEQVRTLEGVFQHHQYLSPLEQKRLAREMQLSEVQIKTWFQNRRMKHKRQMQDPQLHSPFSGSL

VENTX [39] = target: T21, VENTX (Homo sapiens, UniProt O95231 78-163)
T21 sequence: T20 sequence with Q44R

VENTX [40] = target: T22, VENTX (Homo sapiens, UniProt O95231 78-163, Y115F)
T22 sequence: T20 sequence with Y38F, Q44R

Chain of CRX (Homo sapiens, UniProt O43186 26-111) (O43186 26-111): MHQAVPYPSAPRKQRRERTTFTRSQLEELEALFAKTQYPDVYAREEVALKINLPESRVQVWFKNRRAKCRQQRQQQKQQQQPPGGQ
Chain of CRX (Homo sapiens, UniProt O43186 26-111, E42D) (O43186 26-111 E42D): as the sequence (O43186 26-111) above, with E17D counted along it
Chain of CRX (Homo sapiens, UniProt O43186 26-111, R41L) (O43186 26-111 R41L): as the sequence (O43186 26-111) above, with R16L counted along it
Chain of HOXB6 (Homo sapiens, UniProt P17509 132-218, K202E) (P17509 132-218 K202E): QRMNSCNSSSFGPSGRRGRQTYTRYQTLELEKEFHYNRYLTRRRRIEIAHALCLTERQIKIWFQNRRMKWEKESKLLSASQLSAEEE
Chain of HESX1 (Homo sapiens, UniProt Q9UBX0 95-180, R109Q) (Q9UBX0 95-180 R109Q): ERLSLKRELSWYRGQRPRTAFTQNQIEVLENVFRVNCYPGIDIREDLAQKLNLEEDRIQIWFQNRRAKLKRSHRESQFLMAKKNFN
Chain of ALX3 (Homo sapiens, UniProt O95076 139-225, N203Q) (O95076 139-225 N203Q): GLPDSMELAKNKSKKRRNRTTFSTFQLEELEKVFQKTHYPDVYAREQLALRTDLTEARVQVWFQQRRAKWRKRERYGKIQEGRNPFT
Chain of HOXB9 (Homo sapiens, UniProt P17482 171-250, T197M) (P17482 171-250 T197M): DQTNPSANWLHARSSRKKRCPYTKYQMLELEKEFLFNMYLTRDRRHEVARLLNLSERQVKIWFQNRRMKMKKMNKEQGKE
Chain of HOXA7 (Homo sapiens, UniProt P31268 116-202, W177C) (P31268 116-202 W177C): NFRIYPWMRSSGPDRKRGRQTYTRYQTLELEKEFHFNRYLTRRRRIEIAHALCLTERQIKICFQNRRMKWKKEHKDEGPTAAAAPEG
Chain of HOXB6 (Homo sapiens, UniProt P17509 132-218) (P17509 132-218): as the sequence (P17509 132-218 K202E) above, with E71K counted along it
Chain of HOXD13 (P35453 263-343 T313R): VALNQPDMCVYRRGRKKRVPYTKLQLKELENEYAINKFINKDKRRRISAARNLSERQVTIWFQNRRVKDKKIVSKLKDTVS
Chain of HOXC9 (Homo sapiens, UniProt P31274 178-260) (P31274 178-260): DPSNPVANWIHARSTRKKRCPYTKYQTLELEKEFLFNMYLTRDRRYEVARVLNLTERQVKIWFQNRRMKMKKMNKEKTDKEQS
Chain of HOXB9 (Homo sapiens, UniProt P17482 171-250) (P17482 171-250): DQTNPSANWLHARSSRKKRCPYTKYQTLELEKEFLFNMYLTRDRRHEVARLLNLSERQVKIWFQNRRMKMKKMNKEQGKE
Chain of HOXA7 (Homo sapiens, UniProt P31268 116-202) (P31268 116-202): as the sequence (P31268 116-202 W177C) above, with C62W counted along it
Chain of ALX3 (Homo sapiens, UniProt O95076 139-225, N203S) (O95076 139-225 N203S): as the sequence (O95076 139-225 N203Q) above, with Q65S counted along it
Chain of HOXC9 (Homo sapiens, UniProt P31274 178-260, R193K) (P31274 178-260 R193K): as the sequence (P31274 178-260) above, with R16K counted along it
Chain of HOXC10 (Q9NYD6 254-340 K271E): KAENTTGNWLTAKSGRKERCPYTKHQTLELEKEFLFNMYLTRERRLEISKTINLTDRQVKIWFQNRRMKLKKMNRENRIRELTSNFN
Chain of HOXB9 (Homo sapiens, UniProt P17482 171-250, R186Q) (P17482 171-250 R186Q): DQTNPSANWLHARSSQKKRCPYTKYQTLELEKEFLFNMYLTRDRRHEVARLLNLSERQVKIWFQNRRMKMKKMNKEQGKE
Chain of HOXC9 (Homo sapiens, UniProt P31274 178-260, K195R) (P31274 178-260 K195R): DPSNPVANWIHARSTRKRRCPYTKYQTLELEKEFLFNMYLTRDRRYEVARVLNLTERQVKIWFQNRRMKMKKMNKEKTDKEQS
Chain of HESX1 (Homo sapiens, UniProt Q9UBX0 95-180, F115L) (Q9UBX0 95-180 F115L): as the sequence (Q9UBX0 95-180 R109Q) above, with Q15R, F21L counted along it
Chain of HOXC9 (Homo sapiens, UniProt P31274 178-260, R222W) (P31274 178-260 R222W): as the sequence (P31274 178-260) above, with R45W counted along it

CCGTCGCC
binding signal (CRX [1]): 8.18 upbm affinity estimate (log intensity, higher = more binding, comparable within an allelic series) | binding signal (SIX6 [2]): 8.85 upbm affinity estimate (log intensity, higher = more binding, comparable within an allelic series) | binding signal (SIX6 [3]): 8.91 upbm affinity estimate (log intensity, higher = more binding, comparable within an allelic series) | binding signal (SIX6 [4]): 8.81 upbm affinity estimate (log intensity, higher = more binding, comparable within an allelic series) | binding signal (SIX6 [5]): 9.06 upbm affinity estimate (log intensity, higher = more binding, comparable within an allelic series) | binding signal (SIX6 [6]): 8.97 upbm affinity estimate (log intensity, higher = more binding, comparable within an allelic series) | binding signal (SIX6 [7]): 8.82 upbm affinity estimate (log intensity, higher = more binding, comparable within an allelic series) | binding signal (SIX6 [8]): 8.94 upbm affinity estimate (log intensity, higher = more binding, comparable within an allelic series) | binding signal (SIX6 [9]): 8.89 upbm affinity estimate (log intensity, higher = more binding, comparable within an allelic series) | binding signal (SIX6 [10]): 9.02 upbm affinity estimate (log intensity, higher = more binding, comparable within an allelic series) | binding signal (CRX [11]): 8.26 upbm affinity estimate (log intensity, higher = more binding, comparable within an allelic series) | binding signal (SIX6 [12]): 8.74 upbm affinity estimate (log intensity, higher = more binding, comparable within an allelic series) | binding signal (SIX6 [13]): 8.83 upbm affinity estimate (log intensity, higher = more binding, comparable within an allelic series) | binding signal (SIX6 [14]): 8.87 upbm affinity estimate (log intensity, higher = more binding, comparable within an allelic series) | binding signal (SIX6 [15]): 8.79 upbm affinity estimate (log intensity, higher = more binding, comparable within an allelic series) | binding signal (CRX [16]): 8.24 upbm affinity estimate (log intensity, higher = more binding, comparable within an allelic series)

ATATTAAT
binding signal (CRX [1]): 11.6 upbm affinity estimate (log intensity, higher = more binding, comparable within an allelic series) | binding signal (HOXB9 [17]): 10.2 upbm affinity estimate (log intensity, higher = more binding, comparable within an allelic series) | binding signal (HOXC9 [18]): 12.5 upbm affinity estimate (log intensity, higher = more binding, comparable within an allelic series) | binding signal (HOXA7 [19]): 11.2 upbm affinity estimate (log intensity, higher = more binding, comparable within an allelic series) | binding signal (PAX4 [20]): 11.7 upbm affinity estimate (log intensity, higher = more binding, comparable within an allelic series) | binding signal (PAX4 [21]): 12.1 upbm affinity estimate (log intensity, higher = more binding, comparable within an allelic series) | binding signal (HOXB6 [22]): 10.1 upbm affinity estimate (log intensity, higher = more binding, comparable within an allelic series) | binding signal (HOXB9 [23]): 11.8 upbm affinity estimate (log intensity, higher = more binding, comparable within an allelic series) | binding signal (CRX [11]): 11.5 upbm affinity estimate (log intensity, higher = more binding, comparable within an allelic series) | binding signal (HOXC9 [24]): 12.5 upbm affinity estimate (log intensity, higher = more binding, comparable within an allelic series) | binding signal (ALX3 [25]): 8.63 upbm affinity estimate (log intensity, higher = more binding, comparable within an allelic series) | binding signal (HOXD13): 10.8 upbm affinity estimate (log intensity, higher = more binding, comparable within an allelic series) | binding signal (PAX4 [26]): 11.9 upbm affinity estimate (log intensity, higher = more binding, comparable within an allelic series) | binding signal (HOXC9 [27]): 12.5 upbm affinity estimate (log intensity, higher = more binding, comparable within an allelic series) | binding signal (PAX4 [28]): 10.7 upbm affinity estimate (log intensity, higher = more binding, comparable within an allelic series) | binding signal (HOXC10): 11.8 upbm affinity estimate (log intensity, higher = more binding, comparable within an allelic series) | binding signal (PAX4 [29]): 11 upbm affinity estimate (log intensity, higher = more binding, comparable within an allelic series) | binding signal (HESX1 [30]): 8.59 upbm affinity estimate (log intensity, higher = more binding, comparable within an allelic series) | binding signal (HOXB9 [31]): 11.5 upbm affinity estimate (log intensity, higher = more binding, comparable within an allelic series) | binding signal (HOXC9 [32]): 11.1 upbm affinity estimate (log intensity, higher = more binding, comparable within an allelic series) | binding signal (HESX1 [33]): 8.13 upbm affinity estimate (log intensity, higher = more binding, comparable within an allelic series) | binding signal (PAX4 [34]): 11 upbm affinity estimate (log intensity, higher = more binding, comparable within an allelic series) | binding signal (HOXA7 [35]): 9 upbm affinity estimate (log intensity, higher = more binding, comparable within an allelic series) | binding signal (CRX [16]): 11 upbm affinity estimate (log intensity, higher = more binding, comparable within an allelic series) | binding signal (ALX3 [36]): 8.74 upbm affinity estimate (log intensity, higher = more binding, comparable within an allelic series) | binding signal (HOXB6 [37]): 11.8 upbm affinity estimate (log intensity, higher = more binding, comparable within an allelic series)

GATTAATA
binding signal (CRX [1]): 12.7 upbm affinity estimate (log intensity, higher = more binding, comparable within an allelic series) | binding signal (VENTX [38]): 11.2 upbm affinity estimate (log intensity, higher = more binding, comparable within an allelic series) | binding signal (VENTX [39]): 11.8 upbm affinity estimate (log intensity, higher = more binding, comparable within an allelic series) | binding signal (VENTX [40]): 11 upbm affinity estimate (log intensity, higher = more binding, comparable within an allelic series) | binding signal (CRX [11]): 12.7 upbm affinity estimate (log intensity, higher = more binding, comparable within an allelic series)
